# Assay results taken from PubChem BioAssay (NCI).
# This is part of a sample that, as a whole, favours compounds with a hit. Of some 83,000 tested, about 20% had one in any assay.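 48-hour exposure, single concentration, 96-well plates; percent growth endpoint where 0 means no net growth. Active: below 10.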 Unmarked numbers belong to inactive results. Active and inactive are the calls of the source.
# System: K-562 leukemia
# Assay: NCI-60 one-dose screen, 48 h (100 = growth as untreated, 0 = no growth, -100 = all killed)
# Conditions: 10 µM
row,SMILES,growth
1,COc1ccc(-c2nn(-c3cccc(NC(=O)c4ccc(N5CCOCC5)c(C(F)(F)F)c4)c3)cc2-c2ccncc2)cc1Cl,23.6%
2,CN1CC[C@@H](c2c(O)cc(O)c3c(=O)cc(-c4ccccc4Cl)oc23)[C@@H](O)C1,-23.8% (active)
3,Nc1nc(-c2ccccc2Cl)cc(-c2ccc(Cl)cc2Cl)n1,27.3%
4,Cc1[nH]nc2c1C(c1cnn(C)c1)C(C#N)=C(N)O2 (stereo not drawn),93.6%
5,O=C(N/N=C/c1cc2ccccc2c2ccccc12)c1cc(O)c(O)c(O)c1,20.2%
6,Cc1ccc(N=Nc2c(N)nc(N)[nH]c2=O)cc1C,90.9%
7,CCCCCCCCCCCCCCCC(=O)OC1[C@@H](OC(=O)CCCCCCCCCCCCCCC)[C@@H](C(=O)N[C@@H](CCCCN)C(=O)OC)O[C@H]1n1cnc2c(=O)[nH]c(NC(=O)C(C)C)nc21 (stereo partly drawn),82.9%
8,Cc1cc(=O)n2nnc3c4ccccc4ccc3n12,24.7%
9,CN(Cc1ccccc1)Cc1ccc([N+](=O)[O-])cc1I,91.7%
10,COc1ccc(-c2nsc3c2NC(=O)CC3c2ccc(F)cc2)cc1 (stereo not drawn),10.1%
11,COc1ccc(N2C(=O)C3c4[nH]c5ccc(OCc6ccccc6)cc5c4C4CCC(C(C)C)CC4C3C2=O)cc1 (stereo not drawn),117%
12,C#Cc1ccc(-n2c(/C=C/c3ccc(O)c(OC)c3)nc3ncccc3c2=O)cc1,80%
13,CCCCCCN1CCN(Cc2ccc(N(CC)CC)cc2)C(=O)C1=O,11.7%
14,CC(C)N(CCNc1nc(C(Cl)(Cl)Cl)nc2cc(Cl)ccc12)C(C)C,-53.9% (active)
15,COc1ccc(-c2nn(-c3cccc(NC(=O)Nc4cc(C(F)(F)F)cc(C(F)(F)F)c4)c3)cc2-c2ccncc2)cc1Cl,7.03% (active)
16,CCOC(=O)N1C/C(=C/c2ccc(Cl)cc2)C(=O)/C(=C/c2ccc(Cl)cc2)C1,3.7% (active)
17,O=C1Nc2ccccc2C1=NC1CCCCC1,100%
18,O=C(N/N=C\c1cc(Cl)ccc1[N+](=O)[O-])c1ccco1,102%
19,Cc1c(Cl)cccc1NC(=O)c1sc2nc3c(cc2c1N)C(=O)CCC3,7.09% (active)
20,O=C(O)c1ccc(P(=O)(O)O)c([N+](=O)[O-])c1,107%

row,SMILES,growth
1,O=C1N=NC2=C1c1c3ccccc3c(O)n1CC2,93%
2,COc1cc2cc3c(nc2cc1OC)CCN3Cc1ccc(NC(=O)Nc2ccc(F)cc2F)cc1,61.5%
3,Nc1c(C(=O)Nc2cccc(F)c2)sc2nc3c(cc12)C(=O)CCC3,20.1%
4,O=C1/C(=C\c2ccc(F)cc2)CN(C(=O)c2ccc([N+](=O)[O-])cc2)C/C1=C\c1ccc(F)cc1,1.96% (active)
5,Nc1c(C(=O)Nc2ccccc2)sc2nc3c(cc12)CCCC3,13.6%
6,CN(C)C=Nc1cc(Cl)ccc1Cl,110%
7,Nc1c(C(=O)Nc2cccc(Br)c2)sc2nc3c(cc12)C(O)CCC3 (stereo not drawn),7.52% (active)
8,O=C(Nc1nc2ccccc2s1)Nc1ccc([N+](=O)[O-])cc1Cl,58.8%
9,COc1ccc([N+](=O)[O-])c(C(=O)O)c1,88.6%
10,COc1cc(OC)cc(-c2cncn2-c2ccc(-c3nc4cc(OC)cc(OC)c4s3)cc2)c1,19.2%
11,CC[C@H](C)C(=O)O[C@H]1CCC=C2C=C[C@H](C)C(CCC3C[C@@H](O)CC(=O)O3)[C@H]21 (stereo partly drawn),71.5%
12,CCOC(=O)C1(CC(C)C)CCOC1=O (stereo not drawn),97.8%
13,O=C(CCCCC(=O)Nc1ccc2c(c1)/C(=C/c1ccc[nH]1)C(=O)N2)NO,85%
14,COc1ccc(S(=O)(=O)Nc2c(/C=C\c3cc(OC)c(OC)c(OC)c3)ccc(OC)c2O)cc1,12.3%
15,CC1=C(N2CCOCC2)C(N2CCOCC2)=C(C)C(=O)C1=O,93%
16,c1ccc([I+]c2ccccc2)cc1,42.2%
17,CCOCC(=O)C(C#N)c1ccc(Cl)c(Cl)c1 (stereo not drawn),94.6%
18,O=C1c2ccc3c4c(ccc(c24)C(=O)N1CCNCc1ccccc1)C(=O)N(CCNCc1ccccc1)C3=O,1.04% (active)
19,COc1cc(C(=O)N2CCN(c3ccccc3OC)CC2)c(N)cc1OCCCN1CCN(c2ccccc2OC)CC1,8.81% (active)

# System: MALME-3M melanoma
# Assay: as above
# Conditions: 10 µM
row,SMILES,growth
1,COc1ccc(-c2nn(-c3cccc(NC(=O)c4ccc(N5CCOCC5)c(C(F)(F)F)c4)c3)cc2-c2ccncc2)cc1Cl,48.7%
2,CN1CC[C@@H](c2c(O)cc(O)c3c(=O)cc(-c4ccccc4Cl)oc23)[C@@H](O)C1,-68.9% (active)
3,Nc1nc(-c2ccccc2Cl)cc(-c2ccc(Cl)cc2Cl)n1,86.6%
4,Cc1[nH]nc2c1C(c1cnn(C)c1)C(C#N)=C(N)O2 (stereo not drawn),95.8%
5,O=C(N/N=C/c1cc2ccccc2c2ccccc12)c1cc(O)c(O)c(O)c1,49%
6,Cc1ccc(N=Nc2c(N)nc(N)[nH]c2=O)cc1C,89.9%
7,CCCCCCCCCCCCCCCC(=O)OC1[C@@H](OC(=O)CCCCCCCCCCCCCCC)[C@@H](C(=O)N[C@@H](CCCCN)C(=O)OC)O[C@H]1n1cnc2c(=O)[nH]c(NC(=O)C(C)C)nc21 (stereo partly drawn),98.5%
8,Cc1cc(=O)n2nnc3c4ccccc4ccc3n12,81.2%
9,CN(Cc1ccccc1)Cc1ccc([N+](=O)[O-])cc1I,84%
10,COc1ccc(-c2nsc3c2NC(=O)CC3c2ccc(F)cc2)cc1 (stereo not drawn),31.1%
11,COc1ccc(N2C(=O)C3c4[nH]c5ccc(OCc6ccccc6)cc5c4C4CCC(C(C)C)CC4C3C2=O)cc1 (stereo not drawn),107%
12,C#Cc1ccc(-n2c(/C=C/c3ccc(O)c(OC)c3)nc3ncccc3c2=O)cc1,95%
13,CCCCCCN1CCN(Cc2ccc(N(CC)CC)cc2)C(=O)C1=O,10.1%
14,CC(C)N(CCNc1nc(C(Cl)(Cl)Cl)nc2cc(Cl)ccc12)C(C)C,-28% (active)
15,COc1ccc(-c2nn(-c3cccc(NC(=O)Nc4cc(C(F)(F)F)cc(C(F)(F)F)c4)c3)cc2-c2ccncc2)cc1Cl,-19.9% (active)
16,CCOC(=O)N1C/C(=C/c2ccc(Cl)cc2)C(=O)/C(=C/c2ccc(Cl)cc2)C1,84.9%
17,O=C1Nc2ccccc2C1=NC1CCCCC1,90.9%
18,O=C(N/N=C\c1cc(Cl)ccc1[N+](=O)[O-])c1ccco1,125%
19,Cc1c(Cl)cccc1NC(=O)c1sc2nc3c(cc2c1N)C(=O)CCC3,40.1%
20,O=C(O)c1ccc(P(=O)(O)O)c([N+](=O)[O-])c1,97.7%

row,SMILES,growth
1,O=C1N=NC2=C1c1c3ccccc3c(O)n1CC2,109%
2,COc1cc2cc3c(nc2cc1OC)CCN3Cc1ccc(NC(=O)Nc2ccc(F)cc2F)cc1,93.2%
3,Nc1c(C(=O)Nc2cccc(F)c2)sc2nc3c(cc12)C(=O)CCC3,32.4%
4,O=C1/C(=C\c2ccc(F)cc2)CN(C(=O)c2ccc([N+](=O)[O-])cc2)C/C1=C\c1ccc(F)cc1,40.5%
5,Nc1c(C(=O)Nc2ccccc2)sc2nc3c(cc12)CCCC3,52%
6,CN(C)C=Nc1cc(Cl)ccc1Cl,118%
7,Nc1c(C(=O)Nc2cccc(Br)c2)sc2nc3c(cc12)C(O)CCC3 (stereo not drawn),64.3%
8,O=C(Nc1nc2ccccc2s1)Nc1ccc([N+](=O)[O-])cc1Cl,96.4%
9,COc1ccc([N+](=O)[O-])c(C(=O)O)c1,105%
10,COc1cc(OC)cc(-c2cncn2-c2ccc(-c3nc4cc(OC)cc(OC)c4s3)cc2)c1,48%
11,CC[C@H](C)C(=O)O[C@H]1CCC=C2C=C[C@H](C)C(CCC3C[C@@H](O)CC(=O)O3)[C@H]21 (stereo partly drawn),89.1%
12,CCOC(=O)C1(CC(C)C)CCOC1=O (stereo not drawn),101%
13,O=C(CCCCC(=O)Nc1ccc2c(c1)/C(=C/c1ccc[nH]1)C(=O)N2)NO,17.5%
14,COc1ccc(S(=O)(=O)Nc2c(/C=C\c3cc(OC)c(OC)c(OC)c3)ccc(OC)c2O)cc1,61.5%
15,CC1=C(N2CCOCC2)C(N2CCOCC2)=C(C)C(=O)C1=O,101%
16,c1ccc([I+]c2ccccc2)cc1,50.5%
17,CCOCC(=O)C(C#N)c1ccc(Cl)c(Cl)c1 (stereo not drawn),106%
18,O=C1c2ccc3c4c(ccc(c24)C(=O)N1CCNCc1ccccc1)C(=O)N(CCNCc1ccccc1)C3=O,-68.4% (active)
19,COc1cc(C(=O)N2CCN(c3ccccc3OC)CC2)c(N)cc1OCCCN1CCN(c2ccccc2OC)CC1,83.4%
